Out of some 53,000 compounds screened, about 900 (1.7%) showed an effect of 50% or more. This is one part of a sample in which strong results are shown more often than they occur.

In the experiment the test system is Mycobacterium tuberculosis. In words: Cornell - Phenotypic assay to identify agents that inhibit growth of Mycobacterium tuberculosis. The experiment is classed as functional. More on the design: scale not given: direction of the effect not stated beside the values. Particulars: 10 mM as filed; unlikely as a test dose.
For the compound `CC(=O)N1CCC(c2ncc(C(=O)Nc3ccccc3)c(C)n2)CC1`, the “Percent Effect” value is given as 16.5%.

For `Cc1cc(C(C)(O)CNC(=O)c2ccc(Br)o2)c(C)o1` (stereo not given), the “Percent Effect” value is 53.63%.

As for `CC1CCN(C(=O)NCCc2cc(F)ccc2F)C1` (stereo not given), the “Percent Effect” value was 29.01%.

As for `COCc1nc2cc(NCc3ccncc3)ccc2o1`, the “Percent Effect” value is on record as 39.69%.

Turning to `CCc1ccc(C(COC)NC(=O)c2ccc(C(N)=O)cc2)o1` (stereo not given), the “Percent Effect” value is reported as 17.07%.

For the compound `CCOc1ccc(NC(=O)NCCCN(C)S(C)(=O)=O)cc1C`, the “Percent Effect” value came to 30.17%.

As to `COc1c(C)cnc(CN(C)C(=O)Nc2ccc3c(c2)CCO3)c1C`, the “Percent Effect” value amounted to 65.58%.

Consider `Cc1cc(CN2CCCC2c2noc(C3CC3)n2)c2ccccc2n1` (stereo not given), for which the “Percent Effect” value is given as 12.61%.

Take `O=C(NC1CCN(CC2CCCC2)C1)N1CCC(OCC2CC2)CC1` (stereo not given): the “Percent Effect” value is 51.36%.

With `CCc1cc(C(C)Nc2nc(-c3cccnc3)nc3c2CNC3)on1` (stereo not given), the “Percent Effect” value is given as 9.073%.

As to `O=C(Nc1cccnn1)NC(CCCO)c1ccccc1` (stereo not given), the “Percent Effect” value is -8.222%.

With `Cc1nn(C)cc1-c1cc(C(F)(F)F)n(CCCN)n1`, the “Percent Effect” value is -15.46%.

Regarding `COc1ccc(NC(=O)CNc2cccc3c2CCCC3)c(OC)c1`, the “Percent Effect” value is reported as 76.54%.

As for `COCC(=O)N1Cc2nc3c(C)c(-c4cccs4)nn3c(O)c2C1`, the “Percent Effect” value is on record as 3.993%.

`CC(=O)N1CCCC1c1ccnc(Nc2cncnc2)n1` (stereo not given): the “Percent Effect” value is recorded as -12.16%.

On to `CCC1CCCCN1C(=O)Cn1nc(-c2ccc(C)o2)cc(N)c1=O` (stereo not given), for which the “Percent Effect” value is given as -6.265%.

With `Cc1cccc(CN2CCN(C(=O)c3cc(C4CC4)[nH]n3)CC2)c1`, the “Percent Effect” value is given as 63.11%.

On to `CCn1nc(C)c2nc(C)nc(NCCc3ccccc3)c21`, for which the “Percent Effect” value is 18.42%.

As for `COc1ccc(OC)c([C@@H]2N[C@H](c3nccs3)Cc3ccsc32)c1`, the “Percent Effect” value turned out to be 46.52%.

In the case of `Cc1ccc(-c2nnc(C(C)NCCn3cc(C)cn3)o2)cc1` (stereo not given), the “Percent Effect” value is reported as -4.1%.

As to `CC(C)[C@H]1CN(Cc2ccncc2)C[C@@H]1NC(=O)C1(C#N)CCOCC1`, the “Percent Effect” value came out at 8.101%.

Take `Cc1cc(C)nc(N2CCC(C(=O)O)(n3ccc(C(C)(C)C)n3)CC2)n1`: the “Percent Effect” value is reported as 67%.

For the compound `Cc1nnc(SCC(=O)c2cc3c(cc2Cl)NC(=O)C3)s1`, the “Percent Effect” value was 21.14%.

Consider `Cc1c(-c2cc(C(F)(F)F)nc(N3CCC(N)CC3)n2)cnn1C`, for which the “Percent Effect” value amounted to 2.397%.

`Cc1cc(C)n(CC(=O)N2CCCCC2CCN2CCCC2=O)c(=O)n1` (stereo not given): the “Percent Effect” value was 8.917%.

Consider `CN(C)C(CNC(=O)c1cccc(C(N)=O)c1)c1ccccc1Cl` (stereo not given), for which the “Percent Effect” value stood at -40.94%.

As for `Cc1cc(C(F)(F)F)nc(N2CCN3CCCC3C2)n1` (stereo not given), the “Percent Effect” value is on record as -50.74%.

Turning to `Cc1nc(NC2CCCCC2)cc(C2CCCNC2)n1.Cl` (stereo not given), the “Percent Effect” value was -33.64%.

`COc1cccc(S(=O)(=O)NC(=O)CCC2CCCC2)c1`: the “Percent Effect” value worked out at 12.89%.

On to `NCCc1n[nH]c(=O)n1-c1cccc(Cl)c1Cl`, for which the “Percent Effect” value stood at -33.73%.

With `COc1cc(-c2cc(N)ncn2)cc(OC)c1OC`, the “Percent Effect” value was determined as 14.69%.

Regarding `CC(C)Nc1nc(N2CCCC2)nc2c1CN(S(C)(=O)=O)CC2`, the “Percent Effect” value was found to be 12.79%.

As for `COCC(O)CN(C)c1ccnc2cc(Br)ccc12` (stereo not given), the “Percent Effect” value is on record as 6.843%.

`Cc1n[nH]c(C)c1S(=O)(=O)N1CCC(Oc2cnccn2)CC1`: the “Percent Effect” value was 6.999%.

With `CN(C)CCn1c(=O)oc2ccc(NC(=O)CSc3ccccc3)cc21`, the “Percent Effect” value came to 68.34%.

With `O=C(C1CCCO1)N1C[C@@H]2CCN(c3cnccn3)C[C@@H]2C1.O=C(O)C(F)(F)F` (stereo not given in full), the “Percent Effect” value is 30.53%.

In the case of `Cc1cnn(CC2CCCN2Cc2noc(-c3ccccc3)n2)c1` (stereo not given), the “Percent Effect” value was 10.45%.

Turning to `CN(C)c1nc2n(c(=O)n1)CCN2C(=O)Nc1ccc(Cl)c(Cl)c1`, the “Percent Effect” value is 104.9%.

On to `Cc1cnn(CC2CN(c3cnc4ccccc4n3)CCO2)c1` (stereo not given), for which the “Percent Effect” value amounted to 106.1%.

In the case of `CCOC(=O)Cn1nnnc1-c1ccccc1`, the “Percent Effect” value was 99.52%.

Turning to `N#Cc1cccc(OCCN2CCNC(=O)C2c2cccs2)c1` (stereo not given), the “Percent Effect” value is recorded as 15.41%.

As to `Cc1nn(C)cc1CN1CCN(CC2(c3ccccc3)CC2)CC1`, the “Percent Effect” value was 18.35%.

In the case of `O=C(CCc1cccs1)N1CCCC1c1noc(C2CC2)n1` (stereo not given), the “Percent Effect” value is on record as -0.7961%.

In the case of `CC[C@H](N)C(=O)Nc1nn(CC(F)(F)F)c2cc(OC(C)C)ccc12`, the “Percent Effect” value was determined as 15.83%.

`c1cnc(N2CCCC(c3csc(Nc4cnccn4)n3)C2)nc1` (stereo not given): the “Percent Effect” value was 29.09%.

Turning to `Cc1ccc(-n2cc(S(=O)(=O)Nc3cccc(C(=O)O)c3C)cn2)cc1`, the “Percent Effect” value was found to be 9.419%.

Consider `Cc1nc[nH]c1CNCc1cccnc1N(C)C1CCCCC1`, for which the “Percent Effect” value came to -125.1%.

`CSc1nccc(-c2cccc(-c3ccn(CC4COCCO4)n3)c2)n1` (stereo not given): the “Percent Effect” value turned out to be 71.9%.

Regarding `O=C(NCc1ccc(OCC2CC2)nc1)C1COc2ccccc2O1` (stereo not given), the “Percent Effect” value was 16.73%.

As for `O=C(CC1CCCC1)N1CCC(c2cc3ncccc3c(O)n2)CC1`, the “Percent Effect” value is -42.1%.

As to `Cc1cccc(NC(=O)c2csc(NCC(C)C)n2)n1`, the “Percent Effect” value came to 22.32%.

Consider `COc1cccc(C2SCC(=O)Nc3ccsc32)c1OC` (stereo not given), for which the “Percent Effect” value is 25.58%.

Regarding `COc1ccc(CNCCc2ccn(-c3ccccc3)n2)cc1O`, the “Percent Effect” value is 107.6%.

Take `CN(Cc1cccnc1)[C@@H]1CN(c2ncc(F)cn2)[C@@H]2CCCO[C@H]12`: the “Percent Effect” value stood at 19.63%.

For `CCc1ncc2c(n1)CN(Cc1nc(-c3cccs3)no1)CC2`, the “Percent Effect” value stood at 23.26%.

On to `COc1cccc(CN(Cc2ccco2)Cc2[nH]cnc2C)c1.O=C(O)CC(O)(CC(=O)O)C(=O)O`, for which the “Percent Effect” value amounted to -15.02%.

For `O=C(NCc1ccccn1)[C@@]12CCO[C@@H]1CCN(Cc1ccccn1)C2.O=C(O)C(F)(F)F.O=C(O)C(F)(F)F.O=C(O)C(F)(F)F`, the “Percent Effect” value was -14.31%.

As for `CNc1cc(-c2cccc(CN)c2)c2cc[nH]c2n1`, the “Percent Effect” value is reported as 80.74%.

For `COc1ncccc1CNC(=O)NC(C)Cn1cccn1` (stereo not given), the “Percent Effect” value was -6.466%.

As for `Cc1nnc(SCC(=O)c2cc3c(cc2Cl)NC(=O)C3)o1`, the “Percent Effect” value was 14.6%.

`CS(=O)(=O)N1Cc2ccnn2CC(C(=O)NCc2cccnc2)C1.O=C(O)C(F)(F)F.O=C(O)C(F)(F)F` (stereo not given): the “Percent Effect” value is -34.93%.

Consider `Cc1cc(N(C)CCC(O)c2ccccc2)n2nccc2n1` (stereo not given), for which the “Percent Effect” value was -28.51%.

With `CC(=O)NCCNc1nc(-c2ccccn2)nc2c1c(C)nn2C`, the “Percent Effect” value is given as 12.46%.

For `Cc1nn(C)c(C)c1C(=O)NCc1cc(N(C)C)nc2ccccc12`, the “Percent Effect” value was determined as -29.39%.

Take `Cn1ccnc1-c1ccc(NCC2COc3ccccc3O2)nn1` (stereo not given): the “Percent Effect” value worked out at 75.27%.

Take `CNC(=O)c1cc(NC(=O)NC(C)CCc2cccn2C)ccc1F` (stereo not given): the “Percent Effect” value is -1.57%.

Regarding `CCCn1cc(-c2cc(-c3c[nH]cn3)c(C#N)c(N)n2)c(C)n1`, the “Percent Effect” value is reported as 4.241%.

As to `O=C(c1cc(-n2cccn2)ccn1)N(CC(F)(F)F)C1CCCC1`, the “Percent Effect” value is on record as 17.65%.

As for `CCC(=O)NC(Cc1cc(N(C)C)nc(C2CC2)n1)c1ccccc1` (stereo not given), the “Percent Effect” value is reported as 47.48%.

`Cc1cc(-c2cnc(NCc3ccccn3)nc2C(C)C)on1`: the “Percent Effect” value turned out to be 76.78%.

The values above are taken from ChEMBL document CHEMBL3988442, “University of Dundee, Small-Polar-MMV Screening Library” (2021).
